Several values for one entry are separate records, joined by “and”; a condition that tells them apart may be missing. Identical values can stand only once. Screen size: about 16,000 compounds; about 5,800 (36%) were called active. Not shown: some 23% with an inconclusive outcome. Some of the results follow. Values without a mark were called inactive. Calls come from the whole dose curve; as a rule, active = well fitted curve in the direction sought with a large enough effect; inconclusive = small, poorly fitted or top-dose-only effect, or effect the other way; inactive = no such curve, though single readings can be large or run the other way.
These molecules were tested against Cytochrome P450 2C19 (Homo sapiens) (UniProt P33261) (assay: Cytochrome panel assay with activity outcomes). Conditions: recombinant CYP, pro-luciferin dealkylation, luminescence, p450-cyp2c19; series mostly up to 57.1 µM; activity, negative = inhibition: at the top concentration.
Cytochrome P450 2C19 (Homo sapiens), sequence (P33261 whole entry, looked up): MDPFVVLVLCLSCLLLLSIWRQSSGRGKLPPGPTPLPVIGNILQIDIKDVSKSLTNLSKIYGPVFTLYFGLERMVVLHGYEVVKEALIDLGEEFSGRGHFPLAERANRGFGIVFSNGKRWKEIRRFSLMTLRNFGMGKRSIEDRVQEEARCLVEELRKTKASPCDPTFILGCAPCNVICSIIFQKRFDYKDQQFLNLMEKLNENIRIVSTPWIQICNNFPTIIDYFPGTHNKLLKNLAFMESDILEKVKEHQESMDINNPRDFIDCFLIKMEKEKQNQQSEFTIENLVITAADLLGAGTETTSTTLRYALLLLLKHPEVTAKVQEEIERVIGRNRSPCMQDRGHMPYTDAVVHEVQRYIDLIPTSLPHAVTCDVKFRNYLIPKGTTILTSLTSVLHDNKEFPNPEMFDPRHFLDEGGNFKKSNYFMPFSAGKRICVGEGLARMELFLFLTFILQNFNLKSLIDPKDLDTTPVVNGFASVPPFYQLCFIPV
% is set by controls: 0 for no effect and ±100 for the full control effect.

Row | Structure (SMILES) | activity, negative = inhibition | AC50
1 | CN1CCN(CCCN2c3ccccc3Sc3ccc(S(=O)(=O)N(C)C)cc32)CC1 | 2.33% [at 25.6 µM] | 
2 | Cc1nn(Cc2ccc(Cl)cc2)c(C)c1NC(=O)CSc1nc2c(c(C(F)(F)F)n1)CCc1ccccc1-2 |  | 2.82 µM (active)
3 | COC(=O)C(Cc1ccc(OC(=O)c2ccc(C(F)(F)F)cc2)cc1)N1Cc2ccccc2C1=O (stereo not given) |  | 14.1 µM (active)
4 | CCOC(=O)c1c(NC(=S)NC(=O)c2cnn(CC)c2)sc2c1CCC(C)C2 (stereo not given) | -22% | 
5 | COCCCNCCCCOc1c(Cl)cc(C)cc1Br | -17.9% | 
6 | Nc1ccc(S(=O)(=O)NCc2nccs2)cc1 |  | 0.0794 µM (active)
7 | O=C(NCCNS(=O)(=O)c1ccccc1Cl)c1cc(OCC(F)(F)F)ccc1OCC(F)(F)F |  | 14.1 µM (active)
8 | COc1cc(/C=C(/C#N)c2nc3ccccc3[nH]2)ccc1OCC(=O)Nc1ccccc1C |  | 4.47 µM (active)
9 | O=c1cnc2cnc(Oc3ccccc3)nc2n1CCc1ccccc1 |  | 6.31 µM (active)
10 | CCOC(=O)c1sc(C)c(C(=O)NCC(C)(C)CN(C)C)c1N |  | 28.2 µM (active)
11 | COc1ccc(CN(CCN(C)C)c2ccccn2)cc1 | 20.1% | 
12 | COc1ccccc1NC(=O)C1=C(C)Nc2nc(-c3ccc(N(C)C)cc3)nn2C1c1ccncc1 (stereo not given) |  | 14.1 µM (active)
13 | CC(C)C12CC[C@@]3(CC[C@H]4[C@@](C)(CCC[C@]4(C)C(=O)O)[C@@H]3C1)[C@@H](CN)C2 | 8.51% [at 11.4 µM] | 
14 | COc1ccc(C2=NOC(C(=O)NCCN3CCOCC3)C2)cc1 (stereo not given) | 23.8% | 
15 | O=C(c1cnccn1)N1CCC2(CC1)CN(c1ccncc1)C2 | -38% | 
16 | CN(C)C(=O)CSC1c2ccccc2C(=O)N1c1ccccc1 (stereo not given) | -16% | 
17 | CN(c1ccccc1)c1nc(-n2ccnc2)nc(-n2ccnc2)n1 |  | 1.78 µM (active)
18 | C#C[C@]1(O)CC[C@@H]2[C@H]3CCC4=CCCC[C@@H]4[C@@H]3CC[C@@]21C |  | 3.98 µM (active)
19 | Cc1cc(NCc2ccccn2)ccc1Br |  | 2.82 µM (active)
20 | CC(C)(C[C@@]1(C)NC(=O)NC1=O)OCc1ccccc1 | 18.1% [at 11.4 µM] | 

Row | Structure (SMILES) | activity, negative = inhibition | AC50
21 | COc1ccc(NC(=O)c2ccc(C(=O)c3cc(OC)ccc3OC)cc2)cc1 | 9.75% | 
22 | CN(Cc1cc(Cl)cc(Cl)c1O)Cc1c(O)ccc2ccccc12 |  | 1.26 µM (active)
23 | COc1ccc(/C=C(/C(=O)Nc2ccccc2C(=O)NC(C)C)c2ccccc2)cc1 |  | 15.8 µM (active)
24 | CC(O)(CS(=O)(=O)Cc1ccc(Cl)cc1)C(=O)Nc1cccc(C(F)(F)F)c1 (stereo not given) |  | 7.94 µM (active)
25 | C#CCN(C)CCCOc1ccc(Cl)cc1Cl |  | 5.01 µM (active) and 2.51 µM (active)
26 | c1cncc(-c2ccc3ncnc(NCCN4CCOCC4)c3c2)c1 | 13.4% | 
27 | CCCSc1nc(SCC(=O)NCc2ccccc2)c2c3c(sc2n1)COC(C)(CC)C3 (stereo not given) |  | 11.2 µM (active)
28 | CCn1c(COc2ccccc2)nnc1SCC(=O)Nc1cc(OC)ccc1OC |  | 2.82 µM (active)
29 | FC(F)(F)c1ccccc1-c1cncnc1NCCc1cnc[nH]1 |  | 0.01 µM (active)
30 | CCO/C(C)=N/n1c2nc3ccccc3nc2c2c(=O)n(CC(C)C)c(C)nc21 |  | inactive
31 | Cc1ccc(S(=O)(=O)N[C@H](C(=O)N2CCC(C(=O)NCC(=O)O)CC2)C(C)C)cc1 | -10.1% | 
32 | CCOC(=O)C1=C(N)n2c(s/c(=C\c3ccco3)c2=O)=C(C(=O)OCC)C1c1ccco1 (stereo not given) |  | 8.91 µM (active)
33 | CCOC(=O)N/N=C1/C[C@@H](O)[C@@H](O)[C@@H]2[C@@H]3C(=O)N(C4CCCCC4)C(=O)[C@H]3CC[C@H]12 | 9.98% [at 11.4 µM] | 
34 | O=C(Nc1ccccc1)N1CCC2(CC1)CCN(S(=O)(=O)c1ccccc1)CC2 |  | 15.8 µM (active)
35 | CCN1C(=O)CC(N2CCN(CC(=O)NC(C)C)CC2)C1=O (stereo not given) | -9.22% | 
36 | O=C(Nc1cccnc1)c1ccc(COc2cc(Cl)ccc2Cl)o1 |  | 2.51 µM (active)
37 | c1nc(NCCN2CCOCC2)c2cc(-c3ccoc3)ccc2n1 | 6.18% | 
38 | O=c1cnc2cnc(Nc3ccccc3)nc2n1Cc1cccs1 | -24.6% | 
39 | O=C(NC(=S)NNC(=O)c1cccs1)c1ccco1 | -21.9% | 
40 | NCCNC(=O)c1ncsc1-c1cccc(F)c1 | -22.7% | 

Row | Structure (SMILES) | activity, negative = inhibition | AC50
41 | CSc1nnc(-c2ccc(Cl)cc2Cl)o1 |  | 25.1 µM (active)
42 | Fc1ccc(Nc2nc(-c3ccoc3)nc3ccccc23)cc1 | -38.8% | 
43 | Cc1cc(N)n(-c2ccc3ccccc3c2)n1 |  | 25.1 µM (active)
44 | COc1ccc(Cc2nnc(NC(=O)c3ccco3)s2)cc1 |  | 14.1 µM (active)
45 | COc1cccc(Cn2c(=O)c(-c3ccc(Cl)cc3)nc3cnc(N4CCN(C)CC4)nc32)c1 | 61.1% | 
46 | COCCn1c(=O)c(-c2ccc(Cl)cc2)nc2cnc(Nc3ccccc3)nc21 | 16.1% | 
47 | Cn1cc(-c2nc3cncnc3n(Cc3ccc(F)cc3)c2=O)c2ccccc21 |  | inactive
48 | CC(C)Cn1c(N)c(C(=O)CSc2ccc3c(c2)OCCO3)c(=O)n(C)c1=O |  | 2.51 µM (active)
49 | COc1ccccc1CNCC(O)(c1ccc(Cl)cc1)c1ccc(Cl)cc1 |  | 2.82 µM (active)
50 | CCN1CCN(c2cc(=O)n(-c3cc(Cl)ccc3C)c(=O)[nH]2)CC1 | -12% | 
51 | COCCNC(=O)CSc1ncnc2sccc12 | -22.8% | 
52 | COc1cccc(Nc2ncc3nc(-c4cc(F)cc(F)c4)c(=O)n(CCC#N)c3n2)c1 | -0.627% | 
53 | C[C@@H]1CC[C@H]2C(=O)N3[C@@H](CC[C@@H](C)[C@@H]3c3ccc(Br)cc3)C(=O)N2[C@@H]1c1ccc(Br)cc1 | -27.6% [at 11.4 µM] | 
54 | CN(C)Cc1cc(O)c(O)c(CN(C)C)c1 | -24% [at 11.4 µM] | 
55 | COc1ccc(/C=N/OCc2nc3c4c(ncn3n2)Oc2ccc3ccccc3c2C4c2ccccc2)cc1 (stereo not given) |  | 0.0794 µM (active)
56 | CC(C)[C@](N)(C(=O)O)c1ccccc1 | 11.6% [at 11.4 µM] | 
57 | CO[C@]1(NC(=O)CSCC#N)C(=O)N2C(C(=O)O)=C(CSc3nnnn3C)CS[C@H]21 |  | inactive
58 | C[C@@H]1c2ccccc2CN1CC1=NCCN1 | -9.19% | 
59 | Cc1noc(C)c1-c1ccc2ncnc(N3CCOCC3)c2c1 | -43.8% | 
60 | N#Cc1ccc(OC(=O)c2ccc(N=C(N)N)cc2)cc1 | 14.4% [at 11.4 µM] | 
